# KCNQ2 enhance: potentiators of rat KCNQ2 potassium channel; O88943; CHO-K1 KCNQ2, FluxOR thallium flux fluorescence; hits give high values; B-score at 10 µM; hit rate 0.54% among 310,000; AID 2239;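 active = fluorescence ratio B-score at least 3 SD of library B-scores, with initial fluorescence B-score within 3 of them, cut at about 5.3 in these data; same plate scores as AID 2156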;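 note: B-score of peak minus minimum over baseline fluorescence ratio after K+ and Tl+ stimulus; positive B-score means potentiation of KCNQ2 with more thallium influx and brighter signal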
# KCNQ2 inh: KCNQ2 (rat) channel inhibition; B-score at 10 µM; hit rate 1.1% among 310,000; O88943; CHO-K1 KCNQ2, FluxOR thallium flux, 20 min; hits give low values;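 active = fluorescence ratio B-score at most minus 3 library SDs, with starting brightness B-score within 2 library SDs, cut at about -5.5 in these data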
# Starred values were filed as active, the others as inactive; i = inactive; / = no result shown. A selection: hits, their analogues and other compounds. The true share with any hit is near 1.6%.
SMILES,KCNQ2 enhance,KCNQ2 inh
C[C@@H](CSc1ccccc1)CN1CC[C@H](C(C)(C)C)CCC1=O,-7.2,-7.2*
Cc1ccc(NC(=S)N(Cc2ccco2)C(C)c2cccs2)c(Cl)c1 (centres undefined),-6.2,-6.2*
COC(=O)C1=[N+]([O-])OC(C(=O)OC)C1c1c[nH]c2ccccc12 (centres undefined),/,i
CC1=NNC(=O)C1CCC(=O)N/N=C/C=C/c1ccccc1 (centres undefined),0.85,i
O=C(Nc1ccccc1C(=O)Nc1ccc(Br)cn1)c1cccc([N+](=O)[O-])c1,1.1,i
CCCNCc1cc(OC)c(OCc2ccccc2)cc1Br,0.73,i
Cc1ccc(C)c(N2CCN(c3ccncc3N)CC2)c1,0.28,i
CCOc1ccc2nc(NC(=O)CN3CCC(n4nnc5cc(F)ccc54)CC3)sc2c1,/,i
O=C(CC12CC3CC(CC(C3)C1)C2)NC1CC1,2,i
O=C(Oc1ccc(NC(=O)c2cc3c(cc2Br)OCO3)cc1)c1ccccc1,/,i
CCOC(=O)C(Cc1ccccc1)C(=O)Nc1cccc2ccccc12 (centres undefined),-5.8,-5.8*
Cc1cccc(/C(N)=N/OC(=O)Cc2ccccc2)c1,3,i
O=C(NCC(c1ccco1)N1CCc2ccccc2C1)c1ccc(F)cc1 (centres undefined),-5.7,-5.7*
O=C(CNC(=O)c1ccccc1)OCC(=O)N1N=C(c2ccc(Cl)cc2)CC1c1ccco1 (centres undefined),/,i
COCCCn1c(=O)c2ccccc2n2c(=S)[nH]nc12,/,i
CN1CCN(c2ccccc2NC(=O)c2ccc(F)cc2)CC1,0.74,i
O=C(O)Cn1c(=O)c2c3c(sc2n(Cc2ccccc2)c1=O)CCCC3,/,i
CC(C)n1nccc1NC(=O)Nc1ccccc1,1.2,i
Cc1cccc(OCC(O)Cn2c(=N)n(CCN3CCCCC3)c3ccccc32)c1 (centres undefined),/,i
COCCN(C(=O)C(C)C)c1nnc(-c2ccc(C)cc2)s1,0.31,i
COc1ccc(/C=N/NC(=O)c2ccc(N)cc2)cc1Cn1cc([N+](=O)[O-])cn1,1.3,i
O=C(OCC(=O)N(CCc1ccccc1)Cc1ccccc1)c1ccccc1NCCO,-6.5,-6.5*
CCCC1=Nc2cc(C(=O)N3CCCC3)ccc2Sc2ccc(C)cc21,/,i
COc1cc(SC)ccc1C(=O)N(Cc1ccccc1)c1ccccn1,/,i
Cc1ccsc1C(=O)N1CCCC(N2CCN(c3cccc(Cl)c3)CC2)C1 (centres undefined),-7.1,-7.1*
SMILES,KCNQ2 enhance,KCNQ2 inh
N#Cc1cc([N+](=O)[O-])ccc1NC(=O)COC(=O)CC1CCCC1,0.01,i
N=c1n(Cc2ccccc2)c2ccccc2n1CC(O)COc1ccc(Cl)cc1Cl (centres undefined),-6,-6*
COC(=O)C1=C(C)N(c2cccc(OC)c2)C(=O)/C1=C\c1ccco1,-6.2,-6.2*
Cc1ccc(C)c(C(=O)CCC(=O)NCc2ccc(Cl)cc2)c1,-6,-6*
O=C1CN(c2ccccc2)C(=S)N1C(=O)c1ccc(Br)cc1,-5.8,-5.8*
CCOC(=O)c1ccc(NC(=O)COc2ccc(CNCCO)cc2OCC)cc1,0.04,i
CCc1cccc(CC)c1NC(=O)C1CCN(C(=O)c2ccco2)CC1,0.83,i
CCOC(=O)C1=C(N)Oc2ccc3ccccc3c2C1c1ccc(O)cc1 (centres undefined),-6.5,-6.5*
CCOC(=O)c1cc(C)sc1NC(=O)C(c1ccccc1)c1ccccc1,-6,-6*
O=C(CCn1c(=S)oc2ccccc21)Nc1cc([N+](=O)[O-])ccc1F,1.2,i
C/C(=N\OCc1nc2ccccc2c(=O)n1/N=C/c1cc(C)cc([N+](=O)[O-])c1O)c1ccccc1,-8.3,-8.3*
Cc1ccc(-n2nc3c(=O)n(C(C)C(=O)NCc4ccccc4Cl)nc(C)c3c2C)cc1 (centres undefined),-8.1,-8.1*
Cc1cc(NC(=O)CSc2nnc(COc3ccccc3)n2Cc2ccco2)no1,0.85,i
O=S(=O)(c1ccc(Cl)cc1)N1CCN(S(=O)(=O)N2CCCCCC2)CC1,/,i
O=C(c1cccc(Cl)c1)N1CCC(N2CCC(C(=O)N3CCCC3)CC2)CC1,0.4,i
COc1cc2c(cc1OC)C1C(C(=O)Nc3ccccc3N3CCN(C)CC3)c3ccccc3C(=O)N1CC2 (centres undefined),0.45,i
Cc1nc(-c2ccc(S(=O)(=O)Nc3ccc(Br)cc3F)cc2)co1,0.01,i
COc1ccc(CC(=O)OCC(=O)NCCc2ccccc2)cc1OC,/,i
CCOC(=O)C(=CNc1ccc(S(N)(=O)=O)cc1)C(=O)OCC,/,i
O=C(CNC(=O)N1CC(=O)Nc2ccccc21)NCCc1cccc(F)c1,/,i
COc1ccccc1C(=O)NNC(=S)NC(=O)c1ccco1,/,i
CCn1c(=O)n(CCOC)c(=O)c2c3c(sc21)CCCC3,0.3,i
Cc1cc(C)nc(/N=C(/NC(=O)Nc2cccc(Cl)c2)Nc2ccccc2)n1,-5.8,-5.8*
COc1ccc(C(C)=O)cc1CSCC(=O)O,0.78,i
COC(=O)C1=C(CSc2nc3ccccc3s2)NC(=O)NC1c1ccc(F)cc1 (centres undefined),/,i
SMILES,KCNQ2 enhance,KCNQ2 inh
COc1cccc(-c2nc(CS(=O)(=O)CC(=O)NC3CCCC3)c(C)o2)c1,/,i
CCOc1c(C)cnc2c1c(=O)n(Cc1ccc(Cl)cc1)c(=O)n2C,-5.9,-5.9*
Clc1ccc(-c2nnc(-c3ccc(Br)cc3)c(N3CCSCC3)n2)cc1,-7,-7*
Cc1cc(-c2ccc(NC(=O)[C@@H]3CCCC[C@@H]3C(=O)O)c(C)c2)ccc1NC(=O)[C@@H]1CCCC[C@@H]1C(=O)O,0.15,i
COc1ccc(COCC(O)CN(Cc2ccco2)Cc2ccccc2O)cc1 (centres undefined),/,i
O=C(C1=C[C@H](c2csc3ccccc23)C[C@H](OCc2ccc(CO)cc2)O1)N1CCCCCCC1,-5.6,-5.6*
S=C(NCc1cccc(Cl)c1)NC1CCCCC1,8*,i
Cc1nc(N2CCN(c3ccccc3)CC2)nc2c1C(=O)CC(c1ccccc1)C2 (centres undefined),-6.1,-6.1*
COc1cccc(CNC(=O)Cn2ncc3c(=O)oc4ccccc4c32)c1,0.47,i
COc1ccc(C2=Nc3ccc(C)cc3C(c3ccccc3)N2CC(=O)NN)cc1 (centres undefined),2.7,i
O=C(CN1CCN(c2ccc(F)cc2)CC1)Nc1ccccc1[N+](=O)[O-],/,i
O=C(c1ccco1)N1CCC(c2nc3ccccc3[nH]2)CC1,/,i
Cc1cccc(CS(=O)(=O)Cc2ccc(C(=O)NC3CCCCCC3)o2)c1,0.43,i
CC(C)n1c(SCC(=O)NC2CCCCC2)nnc1-c1ccco1,1.2,i
O=[N+]([O-])c1ccccc1Sc1nccn1Cc1ccccc1,-6.5,-6.5*
Cc1nc(N2CCC(C)CC2)c2oc3ccccc3c2n1,/,i
CC(c1nnnn1C(C)(C)C)N(Cc1cccnc1)Cc1ccccc1Cl (centres undefined),/,i
